# From ChEMBL document CHEMBL3988442, “University of Dundee, Small-Polar-MMV Screening Library” (2021)
# The campaign covered roughly 69,000 compounds. About 1,000 (1.4%) showed an effect of 50% or more. This is one part of a sample in which strong results are shown more often than they occur.
# Tested on: Leishmania donovani
# Assay: Leishmania intramacrophage assay
# Assay type: functional, organism-based
# Design: scale not given: in the data most compounds retested in dose-response had high values
smiles,measurement,setting,value
O=C(c1ccn(COc2ccc(F)cc2)n1)N1CCCCCC1,Percent Effect,"30.3 µM, […]",-66.53%
O=C(c1ccn(COc2ccc(F)cc2)n1)N1CCCC1,Percent Effect,"30.3 µM, […]",0.02157%
CC(C)c1ccc(OCn2ccc(C(=O)N3CCCC3)n2)cc1,Percent Effect,"30 µM, 30.03 µM",59.3%
Cc1nsc(C(=O)NCCc2ccc(Cl)cc2)n1,Percent Effect,"30.3 µM, […]",25.28%
Cc1cnc(NCCCN2CCc3ccccc32)nc1,Percent Effect,"30.3 µM, […]",21.16%
Cc1ccnc(NCCCN2CCc3ccccc32)n1,Percent Effect,"30.3 µM, […]",20.07%
CN(C)c1nc(NCCCN2CCc3ccccc32)ncc1F,Percent Effect,"30.3 µM, […]",50.82%
CNC(=O)c1cccc(NC(=O)CN2CCN(S(C)(=O)=O)CC2)c1,Percent Effect,"30 µM, 30.03 µM",9.767%
Cc1ccc(OCC(=O)N(C)Cc2cccc(F)c2)cn1,Percent Effect,"30.3 µM, […]",34.51%
NC(=O)C1CCN(C(=O)NC2CCN(CC3CCCC3)C2)CC1 (stereo not drawn),Percent Effect,"30.3 µM, […]",54.02%
O=C(NC1CCN(CC2CC2)C1)N1CCC(OC2CCCCC2)CC1 (stereo not drawn),Percent Effect,"30.3 µM, […]",53.02%
CSC(C)(C)CNC(=O)NC1CCN(CC2CC2)C1 (stereo not drawn),Percent Effect,"30.3 µM, […]",2.957%
O=C(CCN1CCOCC1)NC1CCCN(CC2CCCCC2)C1 (stereo not drawn),Percent Effect,"30.3 µM, […]",10.41%
O=C(CCN1CCCCO1)NC1CCCN(CC2CCCCC2)C1 (stereo not drawn),Percent Effect,"30.3 µM, […]",-1.788%
O=C(NC1CCN(CC2CCCC2)C1)N1CCC(OCC2CC2)CC1 (stereo not drawn),Percent Effect,"30.3 µM, […]",32.77%
COc1ncccc1C(=O)N1CCCC1c1c(C)n[nH]c1C (stereo not drawn),Percent Effect,"30.3 µM, […]",18%
Cc1noc(C2CCCN(C(=O)CCCNc3ncccn3)C2)n1 (stereo not drawn),Percent Effect,30 µM,-32%
CN(CC(=O)N1CCN(c2ncccn2)CC1)c1ccc(Cl)cn1,Percent Effect,"30 µM, 30.03 µM",26.44%
O=C(O)c1ccc(C2CCCN(Cc3ccc(-c4cc[nH]n4)o3)C2)cc1 (stereo not drawn),Percent Effect,"30.3 µM, […]",54.21%
O=C(O)c1ccccc1C1CCN(Cc2ccc(-c3cc[nH]n3)o2)C1 (stereo not drawn),Percent Effect,"30.3 µM, […]",8.649%
O=C(O)c1ccc(CC2CCN(Cc3ccc(-c4cc[nH]n4)o3)C2)cc1 (stereo not drawn),Percent Effect,"30.3 µM, […]",-33.6%
CNC(=O)CNC(=O)Nc1ccc(Br)c(F)c1,Percent Effect,"30.3 µM, […]",-0.911%
COc1ccc2ccccc2c1CNCC1CCS(=O)(=O)C1.Cl (stereo not drawn),Percent Effect,"30.3 µM, […]",-2.378%
CCOc1ccc2ccccc2c1CNCC1CCS(=O)(=O)C1.Cl (stereo not drawn),Percent Effect,"30.3 µM, […]",-4.478%
CCOc1ccc2ccccc2c1CNCC1CCNCC1.Cl.Cl,Percent Effect,"30.3 µM, […]",87.01%
CN(C)C(=O)COC1COC2(CCN(S(C)(=O)=O)CC2)C1 (stereo not drawn),Percent Effect,"30 µM, 30.03 µM",8.131%
COc1ccc(-c2noc([C@@H](C)NS(=O)(=O)CC(C)C)c2C(=O)O)cc1,Percent Effect,"30.3 µM, […]",14.82%
OCc1ccncc1NCc1cnc(-c2ccccn2)s1,Percent Effect,"30.3 µM, […]",26.01%
Cc1nn(CC(=O)NCCc2ccncc2)c(=O)n1Cc1ccccc1,Percent Effect,"30.3 µM, […]",4.169%
C=C(C)COc1cccc(CNCCc2nc(N)cc(O)n2)c1,Percent Effect,"30.3 µM, […]",10.98%
CCOCc1ccc(NC(=O)N2CCOC3(CCC3)C2)cc1,Percent Effect,"30.3 µM, […]",-4.354%
Cc1ccc(C(=O)O)cc1CNC(=O)CN1CC[C@](C)(O)C(C)(C)C1,Percent Effect,"30.3 µM, […]",62.04%
CC1(C)CN(CC(=O)NCc2ccccc2F)C[C@]1(C)O,Percent Effect,"30.3 µM, […]",15.59%
Cc1ccc(C(=O)O)cc1CNC(=O)CN1CC(C)(C)[C@@](C)(O)C1,Percent Effect,"30.3 µM, […]",14.97%
Cn1ccnc1Sc1ccc(S(N)(=O)=O)cn1,Percent Effect,"30.3 µM, […]",-16.43%
Cl.Cn1ccnc1Sc1ccc(N)cn1,Percent Effect,"30.3 µM, […]",50.34%
CN1CCN(S(=O)(=O)c2ccc(Sc3nccn3C)nc2)CC1,Percent Effect,"30.3 µM, […]",0.3902%
COC(=O)CC1C(=O)NCCN1c1nc2c(s1)c(C)nn2C (stereo not drawn),Percent Effect,"30.3 µM, […]",6.396%
COc1ccc2c(O)c(NC(=O)NCC3CC3)cnc2c1,Percent Effect,"30 µM, 30.03 µM",-30.24%
NC(=O)c1ccc(CN2C(=O)C3(CCNCC3)Nc3ccccc32)cc1,Percent Effect,"30.3 µM, […]",29.82%
C=Cc1ccc(CN2C(=O)C3(CCNCC3)Nc3ccccc32)cc1,Percent Effect,"30.3 µM, […]",98.05%
N#Cc1cccc(CN2C(=O)C3(CCNCC3)Nc3ccccc32)c1,Percent Effect,"30.3 µM, […]",37.63%
C=Cc1ccc(CN2CCCC3(CNC(=O)c4ccccc4O3)C2)cc1 (stereo not drawn),Percent Effect,"30.3 µM, […]",-7.721%
Cl.O=C1CC2(CCNCC2)C(=O)N1Cc1ccc(F)cc1,Percent Effect,"30.3 µM, […]",26.47%
CC(C)c1ccc(CN2C(=O)C3(CCNCC3)Nc3ccccc32)cc1,Percent Effect,"30.3 µM, […]",100.4%
O=C(O)C(F)(F)F.O=S(=O)(N[C@@H]1CCO[C@]2(CCN(CC3CCOCC3)C2)C1)C1CC1,Percent Effect,"30.3 µM, […]",12.64%
Cn1cc(C(=O)NCc2cn3c(n2)CN(Cc2ccccn2)CC3)cn1.O=C(O)C(F)(F)F.O=C(O)C(F)(F)F,Percent Effect,"30 µM, 30.03 µM",26.85%
Cn1cccc1C(=O)NCc1cn2c(n1)CN(Cc1ccccn1)CC2.O=C(O)C(F)(F)F.O=C(O)C(F)(F)F,Percent Effect,"30.3 µM, […]",52.64%
Cn1cccc1C(=O)NCc1cn2c(n1)CN(Cc1cccnc1)CC2.O=C(O)C(F)(F)F.O=C(O)C(F)(F)F,Percent Effect,"30.3 µM, […]",5.106%
O=C(c1cccc2[nH]ccc12)N1CCC2(CCOC2)C1 (stereo not drawn),Percent Effect,"30.3 µM, […]",24.57%
Cc1cnc(N2CCOCC3(CCN(c4ccccn4)C3)C2)nc1.O=C(O)C(F)(F)F.O=C(O)C(F)(F)F (stereo not drawn),Percent Effect,"30.3 µM, […]",-8.514%
CCc1c(C)sc2nc3n(CCN4CCCCC4)nc(SC)n3c(=O)c12,Percent Effect,"30.3 µM, […]",50.52%
CCc1c(C)sc2nc3n(CCN4CCOCC4)nc(SC)n3c(=O)c12,Percent Effect,"30.3 µM, […]",9.764%
CCc1c(C)sc2nc3n(CCN(C)C)nc(SC)n3c(=O)c12,Percent Effect,"30.3 µM, […]",24.34%
CCn1cc(Br)c(C(=O)NCc2cccnc2)n1,Percent Effect,"30 µM, 30.03 µM",0.8694%
N#Cc1cnc(N2CCC3(CC2)OCCO3)nc1N,Percent Effect,"30.3 µM, […]",39.63%
O=C1NCCN1C1CCN(Cc2nc(-c3ccccc3)no2)CC1,Percent Effect,30 µM,51.92%
Cc1cccc(-c2noc(CN3CCC(N4CCNC4=O)CC3)n2)c1,Percent Effect,"30 µM, 30.03 µM",37%
O=C1NCCN1C1CCN(Cc2nc(-c3ccsc3)no2)CC1,Percent Effect,30 µM,51.47%
Cc1ccc(-c2noc(CN3CCC(N4CCNC4=O)CC3)n2)cc1,Percent Effect,30 µM,33.86%
Cc1ccccc1-c1noc(CN2CCC(N3CCNC3=O)CC2)n1,Percent Effect,30 µM,45.33%
O=C1NCCN1C1CCN(Cc2nc(-c3ccoc3)no2)CC1,Percent Effect,"30 µM, 30.03 µM",14.49%
NC(=O)C1CCCN1C(=O)c1cccc2c1OCO2 (stereo not drawn),Percent Effect,"30.3 µM, […]",-0.4744%
CCC(NC(=O)C1CC1)c1ccccc1OCC(=O)N1CCCC1 (stereo not drawn),Percent Effect,30 µM,-1.247%
CNC(=O)C1CN(C)CCN(C(=O)CCn2nnc3ccccc32)C1 (stereo not drawn),Percent Effect,"30.3 µM, […]",12.96%
CN(C)c1ccc(C2CC(=O)Nc3c2cnn3Cc2ccco2)cc1 (stereo not drawn),Percent Effect,"30.3 µM, […]",7.757%
Cc1nc(C2CCNCC2)cc(N(C)Cc2cc3cc(F)ccc3[nH]2)n1,Percent Effect,"30.3 µM, […]",78.55%
CCN(Cc1ccncc1)c1cc(C2CCCNC2)nc(C)n1 (stereo not drawn),Percent Effect,"30.3 µM, […]",-18.58%
Cc1nc(C2CCNCC2)cc(N(C)CCc2cn[nH]c2)n1,Percent Effect,"30.3 µM, […]",2.569%
Cc1nc(-c2ccc(F)cc2)cc(C2CCNCC2)n1,Percent Effect,"30.3 µM, […]",99.23%
CN(Cc1cc2cc(F)ccc2[nH]1)C(=O)C1CC(=O)N(C2CCCC2)C1 (stereo not drawn),Percent Effect,"30.3 µM, […]",9.704%
CCN(Cc1c(F)cccc1Cl)c1cc(C2CCNCC2)nc(C)n1,Percent Effect,"30.3 µM, […]",100.4%
Cc1ccc(-c2cc(C3CCNCC3)nc(C)n2)cc1.Cl,Percent Effect,"30.3 µM, […]",14.23%
COc1ccc2[nH]c(CNc3cc(C4CCNCC4)nc(C)n3)cc2c1,Percent Effect,"30.3 µM, […]",-59.5%
Cc1nc(-c2ccc(F)c(F)c2)cc(C2CCNCC2)n1.Cl,Percent Effect,"30.3 µM, […]",47.49%
CN(Cc1cc2cc(F)ccc2[nH]1)c1cc(C2CCCNC2)ncn1 (stereo not drawn),Percent Effect,"30.3 µM, […]",78.22%
Cc1c(CN(C)c2cc(C3CCCNC3)ncn2)[nH]c2ccccc12 (stereo not drawn),Percent Effect,"30.3 µM, […]",16.72%
CCN(Cc1ccncc1)c1cc(C2CCNCC2)nc(C)n1,Percent Effect,"30.3 µM, […]",4.844%
CN(C)c1ccc(NC(=O)c2cccc(N(C)C)c2)nc1,Percent Effect,"30.3 µM, […]",-2.123%
CCC(Nc1nc(C)nc2c1cnn2C)c1ncnn1CC (stereo not drawn),Percent Effect,"30.3 µM, […]",26.92%
O=C(CCn1ccc2cc(Br)ccc21)/N=c1\[nH]nc(C2CCCO2)s1 (stereo not drawn),Percent Effect,"30.3 µM, […]",4.273%
Cc1ccoc1-c1nnc(CNCC2CCCN2c2cccnn2)o1 (stereo not drawn),Percent Effect,"30 µM, 30.03 µM",-17.44%
COCCN(C)C[C@@H]1CN(C(=O)c2ccc(C)cc2)C[C@@H]1CO,Percent Effect,"30.3 µM, […]",11.58%
CN1CCCC2(CCN(C(=O)Cn3ncc4ccccc4c3=O)C2)C1=O (stereo not drawn),Percent Effect,"30.3 µM, […]",-13.05%
Cc1ccc(CN2CCN(CC(=O)N(C)C)[C@@H]3CS(=O)(=O)C[C@@H]32)cc1C,Percent Effect,"30.3 µM, […]",18.74%
COc1ccc(-c2noc(C(N)CCSC)n2)cc1 (stereo not drawn),Percent Effect,"30.3 µM, […]",-25.69%
N[C@H]1CN(CCCOc2ccccc2)C[C@@H]1C1CC1,Percent Effect,"30.3 µM, […]",66.02%
N[C@H]1CN(CCOc2ccc(F)cc2)C[C@@H]1C1CC1,Percent Effect,"30.3 µM, […]",44.73%
NC(=O)c1ccc(OCCCN2C[C@H](C3CC3)[C@@H](N)C2)cc1,Percent Effect,"30.3 µM, […]",42.52%
COCc1nn(C(C)C)c2c1CCN(Cc1nccs1)C2.O=C(O)C(F)(F)F,Percent Effect,"30.3 µM, […]",-18.46%
CCCc1c(C2CCOC(C)(C)C2)nc(N)c(C#N)c1-c1cnn(C)c1 (stereo not drawn),Percent Effect,"30.3 µM, […]",65.78%
CCn1cc(-c2c(C)c(C3CCOC(C)(C)C3)nc(N)c2C#N)cn1 (stereo not drawn),Percent Effect,"30.3 µM, […]",20.42%
Cc1c(C2CCOC(C)(C)C2)nc(N)c(C#N)c1-c1ccc(O)cc1 (stereo not drawn),Percent Effect,"30.3 µM, […]",-5.002%
CC(C)Oc1ccc(CN2CCC(c3n[nH]c4ncccc34)CC2)cc1,Percent Effect,"30.3 µM, […]",1.844%
Cc1ccccc1N1CCN(c2cc(N(C)C)ncn2)C(C)C1 (stereo not drawn),Percent Effect,"30.3 µM, […]",15.61%
Cc1ccccc1N1CCN(c2ccncn2)C(C)C1 (stereo not drawn),Percent Effect,"30.3 µM, […]",61.35%
Cc1ccc(N2CCN(c3ccccc3C)CC2C)nn1 (stereo not drawn),Percent Effect,"30.3 µM, […]",9.128%
Cc1nn(C)c(C)c1CN(C)c1nc(C2CCCC2)nc2c1cnn2C,Percent Effect,"30.3 µM, […]",17.71%
CN1CCC(c2n[nH]c3ncccc23)C1.O=CO (stereo not drawn),Percent Effect,"30.3 µM, […]",16.17%
CCc1cnc(CN(C(C)=O)C2CCN(CC(=O)N3CCCC3)C2)o1 (stereo not drawn),Percent Effect,30 µM,28.38%
Cc1cc(NCCN)nc2ccccc12.O=[N+]([O-])O,Percent Effect,"30.3 µM, […]",54.09%
Cc1cc(NCCS(C)(=O)=O)nc2ccccc12,Percent Effect,"30.3 µM, […]",25.68%
Cc1cc(NCCCNS(C)(=O)=O)nc2ccccc12,Percent Effect,"30.3 µM, […]",-8.515%
